Screening results (PubChem BioAssay)
TTR transcr act: increases transthyretin transcription; SH-SY5Y TTR promoter Gaussia luciferase, luminescence; 100% = recombinant luciferase protein wells; AID 1117267; activation, % at 16.7 µM; 92,000 tested, 1.3% active;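 active = activation above the mean of all tested compounds plus 3 SD, cut at about 9.5% in these data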;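 also: cells exposed to compounds for one day before reading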
HuH7 TTR inh: decreases TTR transcription in HuH7 cells in activator counter-screen; shares compounds with TTR transcr act; HuH7 TTR promoter-Gaussia luciferase reporter, luminescence; inhibition, % at 16.7 µM; 1,100 tested, 4% active;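 active = average inhibition above the solvent-only control wells' mean plus 3 SD, cut at about 15% in these data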;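 also: inhibitors lower well luminescence so higher value means more inhibition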
TTR up confirm: human TTR transcription activation, confirmation; shares compounds with TTR transcr act; SHSY5Y TTR promoter Gaussia luciferase, luminescence; 100% = purified Lucia enzyme wells, no cells; activation, % at 16.7 µM; 1,100 tested, under 10 active;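 active = mean activation above a set limit taken from the earlier primary screen, cut at about 11% in these data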
Numbers stand for hits; – = inactive. This is one part of a sample in which hits are shown more often than they occur.

SMILES	TTR transcr act	others
O=C(Nc1ccc(F)cc1)OCc1cn(Cc2cc(F)ccc2F)nn1	–
C/C(=N\NC(=O)C(O)c1ccccc1)c1ccc(Cl)cc1 (stereo not given)	23	HuH7 TTR inh=–;TTR up confirm=–
Cc1c(C2(O)CCCCC2)[nH]c2cnccc12	–
O=C(N=C1SC2CS(=O)(=O)CC2N1c1cccc(Cl)c1Cl)C1CCCO1 (stereo not given)	–
O=C(NC1CCCCC1)C(c1ccnc2ccccc12)n1c(=O)c(-c2ccccc2)nc2ccccc21 (stereo not given)	–
O=C(Nc1ccccc1)C1=C(Nc2ccccc2)CSC1	–
O=C(NNC(=S)NC(=O)c1cccs1)c1cccnc1	–
O=C1CCCc2c1nc(-c1ccc([N+](=O)[O-])cc1)n2O	12.0	HuH7 TTR inh=–;TTR up confirm=–
Cc1cnc(NC(=O)CSc2nnc(-c3ccccc3)o2)s1	–
CCC1(C)Cc2sc3c(=O)[nH]c(=S)[nH]c3c2CO1 (stereo not given)	18	HuH7 TTR inh=–;TTR up confirm=–
CC1CCCCN1c1nnc(NC(=O)Cn2c(=O)oc3ccccc32)s1 (stereo not given)	19.3	HuH7 TTR inh=–;TTR up confirm=–
CC(O)C(=O)N/N=C/c1cccc2ccccc12 (stereo not given)	–
Cc1ccc(C(=O)Nc2nnc([C@H]3C[C@H](O)[C@@H](CO)O3)s2)cc1	–
c1ccc(-c2nc3ccccn3c2-c2ccccc2)cc1	–
O=c1c(-c2ccccc2)cocc1-c1ccccc1	–
Cc1ccc(-c2c(NC(=O)Nc3ccc(F)cc3)nc3ncccn23)cc1	–
Brc1ccc(-c2noc3c2-c2nc(C4CCCCC4)sc2CC3)cc1	14	HuH7 TTR inh=–;TTR up confirm=–
Cc1ccc(N(CC(=O)NC(C)C)C(=O)CCC(=O)Nc2ccccn2)c(C)c1	–
CC1(C(=O)NS(=O)(=O)Cc2ccccc2)CCN1C(=O)CCc1ccccc1 (stereo not given)	–
CCCCNC(=O)O[C@H]1CC[C@@]23CCCN2C(=O)CCC[C@H]3[C@H]1C	–
C=C(Cl)COc1cc(C)cc2oc(=O)cc(CC)c12	–
CN(C)c1nc(N(C)C)nc(N(C#N)Cc2ccc(Cl)cc2)n1	–
CC(C)C[C@H]1CNC(=S)N1C[C@H]1CCCN1C[C@H](CC(C)C)N1C[C@H](Cc2ccc(O)cc2)N(CC2CCCCCC2)C1=S	25	HuH7 TTR inh=–;TTR up confirm=–
CC(C)NC(=O)CN(Cc1ccc(F)cc1)C(=O)CCC(=O)Nc1nccs1	–
O=C(CSc1nnc(CNC(=O)c2cccc(C(F)(F)F)c2)o1)NCc1ccco1	–
SMILES	TTR transcr act	others
Cc1ccccc1CN1CCCCC(NC(=O)c2ccc(F)c(F)c2)C1=O (stereo not given)	–
C=CCN1C(=O)[C@H](CC(=O)NCCCOCCCC)[C@@]2(C(=O)OCC)CCCC=C12	–
Cc1cccn2c(=O)nc(SCC(=O)N3CCN(c4ccccc4)CC3)nc12	–
CC(=O)Nc1c(Cl)c(Cl)c2c(c1Cl)C(=O)c1cc(Cl)ccc1-2	–
CCCc1c(O)nc(SC2CC(=O)N(c3ccc(C)c(Cl)c3)C2=O)[nH]c1=O (stereo not given)	12	HuH7 TTR inh=–;TTR up confirm=–
Cc1ccc(S(=O)(=O)N2C(N)=C(C(=O)NCc3ccc(Br)cc3)C(c3ccc(Cl)cc3)C2C(=O)c2ccccc2)cc1 (stereo not given)	–
O=C(Cc1ccccc1)NN1C(=O)C2C3C=CC(C3)C2C1=O (stereo not given)	–
Cc1cc(C)nc(SCC(=O)Nc2ccnc3ccccc23)n1	–
CC(C)CNS(=O)(=O)/C=C/c1ccccc1CCNC(=O)OC(C)(C)C	–
Cc1cccc(Oc2nc(-c3ccccc3)cc(C)c2S(C)(=O)=O)c1C	12	HuH7 TTR inh=–;TTR up confirm=–
COc1ccccc1C(=O)NCC(=O)N/N=C/c1cc(Br)ccc1OCc1ccccc1	–
COc1cc(CO)ccc1OCC(=O)N1CCc2ccccc21	–
COc1ccc(C2CC(=O)C3=C(C2)NC(C)=C(C#N)C3c2ccc(N(C)C)cc2)cc1 (stereo not given)	–
COc1ccc(Cn2cc(Cn3c4ccccc4c(=O)n3C(C)C)nn2)cc1	15.5	HuH7 TTR inh=–;TTR up confirm=–
Cc1ccc(SC(=O)c2c([N+](=O)[O-])c(C)nn2C)cc1	–
COc1ccc(-c2cc(C(F)(F)F)n3nc(C(=O)O)nc3n2)cc1	–
CCOc1ccc(CCNC(=O)c2ccc(Oc3ccccc3)cc2)cc1OCC	–
COc1cc(NS(=O)(=O)c2ccc(NC(=O)COc3ccc(C)cc3)cc2)nc(OC)n1	–
CN1CCc2c(sc3nc(SCC(=O)N4CCCCC4)n(-c4ccccc4)c(=O)c23)C1	–
CCOC(=O)N1CCN(c2cc(=O)n(-c3ccc(OC)cc3)c(=O)[nH]2)CC1	9.7	HuH7 TTR inh=–;TTR up confirm=–
Cc1ccccc1-c1nc(CSc2nc3c(c(=O)[nH]2)CCC3)c(C)o1	–
CNc1nc(SCc2ccc(C)cc2)nc2c1CCCC2	–
CN(C(=O)c1cccc(NC(=O)Cc2ccc(NC(=O)C3CCCN(C(=O)C4CCCCC4)C3)cc2)c1)C1CC1 (stereo not given)	–
C[C@@H]1CN([C@@H](C)CO)C(=O)CCCn2cc(nn2)CO[C@H]1CN(C)C(=O)Cc1ccccc1	–
CCOC(=O)C(C(=O)OCC)N(C#N)c1nc(OC)nc(N(C)C)n1	–
SMILES	TTR transcr act	others
CC(=O)Nc1cccc(C(=O)N(CCc2ccccc2)Cc2ccccc2)c1	–
CCCCn1c(N)c(N(CCC(C)C)C(=O)COC(=O)c2cccnc2SC)c(=O)[nH]c1=O	–
CC(=C\C=O)/C(C)=C/CC[C@@H]1O[C@@H]2C[C@@H]3O[C@](C)(C[C@H]4C[C@H](O)[C@@H]5O[C@@H]6C[C@H](O)[C@@H](C)O[C@@]6(C)CC[C@H]5O4)[C@@H](O)CC[C@@]3(C)O[C@H]2[C@@H](O)[C@@H]1C	–
O=C(COC(=O)COc1ccccc1)Nc1ccc2c(c1)OCCO2	–
O=S(=O)(Nc1ccc2c(c1)OCCO2)c1cccc2nsnc12	–
O=C(O/N=C1/CCCc2occc21)c1ccccc1	–
O=C(NNC(=O)c1cccc(Br)c1)Nc1ccc(Cl)cc1	–
O=C(CSc1nc2ccccc2c(=O)[nH]1)NC1CCCCC1	–
Cc1cc(C)n(CC2CC(=O)N(c3ccc(C)c(Cl)c3)C2=O)n1 (stereo not given)	–
CC1CN(c2ccc(Oc3ccccc3)cc2)c2nc3c(c(=O)n(CC(N)=O)c(=O)n3C)n2C1 (stereo not given)	–
CCC(=O)OCCCN1CCC2(CCCCC2)C1=O	–
O=C(COc1ccccc1C(=O)NCc1ccccc1)Nc1ccc(I)cc1	–
CN(CC(=O)Nc1ccc(Cl)c(Cl)c1)C(=O)CNC(=O)Cc1ccccc1	–
C[C@H]1[C@@H](N(C)Cc2cccs2)CC[C@@]23CCCN2C(=O)CCC[C@@H]13	–
CS(=O)(=O)c1ccccc1C(=O)N(CCc1ccccc1)Cc1ccccc1	–
CCOc1ccc(S(=O)(=O)n2ccc(C)n2)cc1	–
NC(=O)c1sc2nc(-c3ccco3)ccc2c1N	10	HuH7 TTR inh=–;TTR up confirm=–
CC1=C[C@]2(CN(CC3CC3)C3=N[C@H](c4ccccc4)CC(=O)N32)n2c(=O)n(-c3ccccc3)c(=O)n2C1	–
COc1cc(CNCc2ccccn2)ccc1OCc1ccccc1Cl	–
CCCCn1nc2cc(C(=O)N[C@H](C)C3CCCCC3)ccc2c1OCC	11.5	HuH7 TTR inh=–;TTR up confirm=–
COc1ccccc1Nc1nnc(SCC(=O)Nc2cc(C)on2)s1	–
CNC12CCc3cc(OC)c(OC)c(c31)-c1cc3c(cc1C2)OCO3 (stereo not given)	–
